Data on eight compounds can be found in the supplement of paper PMC13380429.

The subject of test [1] is Vero E6 infected with SARS-CoV-2. As to the kind of experiment: morphology score (similarity to uninfected cells); higher = more like uninfected cells. The conditions noted are these: 24 h.
The test system is the same in test [2]. As to the kind of experiment: SARS-CoV-2 infection rate relative to infected DMSO; higher = more infection, active = 60 or less. The conditions noted are these: 24 h.

The compound `CC1(C)O[C@@H]2C[C@H]3[C@@H]4CCC5=CC(=O)C=C[C@]5(C)[C@@]4(F)[C@@H](O)C[C@]3(C)[C@]2(C(=O)CO)O1` (10 µM) came in with a morphology score in test [1] of 0.0142. The SARS-CoV-2 infection rate in test [2] is 109% (inactive).

In test [1], `N=C(N)NN=C1C=CC(=NNC(N)=S)C=C1` [ambazone] (10 µM) came in with a morphology score of 0.129. Moreover, the SARS-CoV-2 infection rate in test [2] was 104% (inactive).

With `NCCCCN(Cc1nc2ccccc2[nH]1)[C@H]1CCCc2cccnc21` (10 µM), in test [1], the morphology score came to 0.0412. The SARS-CoV-2 infection rate in test [2] was 102% (inactive).

In test [1], `CCS(=O)(=O)N(C)[C@@H]1c2cc(C#N)ccc2OC(C)(C)[C@H]1O.CCS(=O)(=O)N(C)[C@H]1c2cc(C#N)ccc2OC(C)(C)[C@@H]1O` (racemic) [chromanol-(+/-)] (10 µM) came in with a morphology score of 0.241. For the same compound, the SARS-CoV-2 infection rate in test [2] is 98.5% (inactive).

For `COC(=O)[C@H](Cc1ccccc1)NC(=O)[C@@H](N)CC(=O)O` [aspartame] (10 µM), the morphology score in test [1] turned out to be 0.172. Also, the SARS-CoV-2 infection rate in test [2] is 106% (inactive).

For the compound `CC(=O)N[C@H](Cc1ccc2ccccc2c1)C(=O)N[C@H](Cc1ccc(Cl)cc1)C(=O)N[C@H](Cc1cccnc1)C(=O)N[C@@H](CO)C(=O)N[C@@H](Cc1ccc(NC(=O)[C@@H]2CC(=O)NC(=O)N2)cc1)C(=O)N[C@H](Cc1ccc(NC(N)=O)cc1)C(=O)N[C@@H](CC(C)C)C(=O)N[C@@H](CCCCNC(C)C)C(=O)N1CCC[C@H]1C(=O)N[C@H](C)C(N)=O` [degarelix] (10 µM), the morphology score in test [1] was -0.277. Also, the SARS-CoV-2 infection rate in test [2] was 115% (inactive).

For the compound `COC(=O)c1ccccc1O` [methyl-salicylate] (10 µM), the morphology score in test [1] is -0.162. Further, the SARS-CoV-2 infection rate in test [2] is 110% (inactive).

The compound `O=C1Cc2cc(CCN3CCN(c4nsc5ccccc45)CC3)c(Cl)cc2N1` [ziprasidone] (10 µM) registered a morphology score in test [1] of 0.328. Besides, the SARS-CoV-2 infection rate in test [2] was 100% (inactive).
